Rows were chosen to be rich in hits. Some 3.3% of all compounds tested hit in one or more screens of this group.
Anthrax LF inh2: Bacillus anthracis LF protease inhibitors, primary screen, biochemical, multiplex microsphere, MLPCN library; Lethal factor (Bacillus anthracis), P15917; multiplex microsphere protease cleavage assay; inhibition, % at 10 µM; 360,000 compounds, 0.12% hits; further: plate controls were buffer without enzyme for full effect and enzyme alone for no effect
Target sequence (P15917 whole entry, looked up): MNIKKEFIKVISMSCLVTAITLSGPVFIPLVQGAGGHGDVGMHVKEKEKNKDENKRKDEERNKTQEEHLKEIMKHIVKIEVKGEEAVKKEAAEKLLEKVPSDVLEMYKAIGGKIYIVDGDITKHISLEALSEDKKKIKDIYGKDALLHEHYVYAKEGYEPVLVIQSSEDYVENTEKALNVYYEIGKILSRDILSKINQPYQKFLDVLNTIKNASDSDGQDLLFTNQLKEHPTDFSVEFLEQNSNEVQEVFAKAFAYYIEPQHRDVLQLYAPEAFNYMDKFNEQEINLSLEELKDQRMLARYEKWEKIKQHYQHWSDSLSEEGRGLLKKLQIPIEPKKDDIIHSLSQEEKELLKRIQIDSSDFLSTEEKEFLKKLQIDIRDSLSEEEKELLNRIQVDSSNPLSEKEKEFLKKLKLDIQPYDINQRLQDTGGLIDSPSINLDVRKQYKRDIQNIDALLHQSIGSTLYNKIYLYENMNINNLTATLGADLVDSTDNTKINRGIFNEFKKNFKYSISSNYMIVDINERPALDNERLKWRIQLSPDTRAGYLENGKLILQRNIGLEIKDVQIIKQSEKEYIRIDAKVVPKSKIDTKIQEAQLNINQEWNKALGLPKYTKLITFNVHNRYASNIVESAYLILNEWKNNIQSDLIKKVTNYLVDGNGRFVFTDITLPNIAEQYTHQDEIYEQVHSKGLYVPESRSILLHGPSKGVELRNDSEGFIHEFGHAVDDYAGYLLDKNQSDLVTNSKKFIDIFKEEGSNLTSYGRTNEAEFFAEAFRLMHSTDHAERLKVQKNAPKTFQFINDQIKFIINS
SSB-PriA inh: inhibitors of Klebsiella pneumoniae PriA binding to SSB C-terminal tail, primary screen, biochemical, AlphaScreen. AlphaScreen SSBct-PriA binding, biotinylated peptide. inhibition, % at 33 µM. 430,000 compounds, 0.6% hits. AID 1272365, 2023; in the data active means inhibition mostly above about 37%, no sharp cut-off; inactive means mostly below about 20%;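 further: plate controls were negative control peptide for no effect and reference peptide for full effect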
BoNT F protease: BoNT/F light chain protease inhibitors, primary screen, biochemical, flow cytometry, MLPCN library | Multiplex microsphere protease cleavage assay | 360,000 compounds, 0.22% hits | AID 588497, 2011 | inhibition, % at 10 µM; in the data active means inhibition above about 35%, passing the limit was not always enough; inconclusive means no clear call, values can overlap the other calls; further: plate controls were buffer without enzyme for full effect and enzyme alone for no effect
MazEF act: activators of E. coli MazEF toxin-antitoxin RNase, primary screen, biochemical, fluorescence, uHTS; Endoribonuclease toxin MazF (Escherichia coli (strain K12)), P0AE70; FAM/BHQ RNA-DNA oligo cleavage fluorescence, 5 h; activation, % at 20 µM; 350,000 compounds, 0.32% hits; AID 504720, 2011; in the data active means activation above about 50%
BoNT A protease: BoNT/A light chain protease inhibitors, primary screen, biochemical, flow cytometry, MLPCN library; multiplex microsphere protease substrate cleavage; inhibition, % at 10 µM; 360,000 compounds, 0.17% hits; further: plate controls were buffer without enzyme for full effect and enzyme alone for no effect
Autofluor counter: compound fluorescence in toxin protease inhibitor counterscreen; compound autofluorescence counterscreen, microsphere flow cytometry; stronger effect = higher value; fluorescence intensity (no concentration beside the values); 360,000 compounds, 3.1% hits; AID 624483; in the data active means fluorescence intensity above about 16000; inconclusive means no clear call, values can overlap the other calls
Starred values were filed as active, the others as inactive; u = inconclusive; x = not tested or not shown; ! = a repeat was not active. Unless noted, no stated cut-off is given here; in the data, active means inhibition above about 30%; inconclusive means no clear call, values can overlap the other calls; inactive means below that.

SMILES | Anthrax LF inh2 | SSB-PriA inh | BoNT F protease | MazEF act | BoNT A protease | Autofluor counter
COc1ccc2nc(N(CCCn3ccnc3)C(=O)Cc3ccc(F)cc3)sc2c1 | x | 39* | x | x | x | x
O=C(O)c1ccccc1Nc1ccc([N+](=O)[O-])c2nonc12 | 2 | 57*! | 3 | -3 | -3 | 3174
O=C(N/N=C\c1ccc(Cl)cc1Cl)c1cc(-c2cccs2)[nH]n1 | x | -13 | x | x | x | x
COC(=O)c1ccc(S(=O)(=O)NCCn2ccnc2-c2ncccn2)cc1 | x | 96* | x | x | x | x
C=CCN1C(=O)/C(=C2/Sc3ccccc3N2CC)SC1=S | -1 | -8 | u | 162* | 7 | 3721
COc1ccc(CCNC(=O)c2cccc(-n3cnnn3)c2)cc1 | -5 | -3 | -2 | -5 | 0 | 3683
O=C(NCCn1ccnc1-c1ccccn1)c1cc(-c2ccccc2)on1 | x | 10 | x | x | x | x
CCN(Cc1ccccc1)S(=O)(=O)c1ccc(C(=O)N(CCCN(C)C)c2nc3c(C)c(C)ccc3s2)cc1 | -6 | 39*! | -4 | 0 | -1 | 4629
N#Cc1ccc(N2C(=O)[C@@H]3C(C(=O)c4ccc5ccccc5n4)=NN[C@@H]3C2=O)cc1 | 2 | -10 | -2 | 120* | 1 | 2324
O=C(c1ccc(Br)cc1)c1ccc(N2CCOCC2)c([N+](=O)[O-])c1 | x | 82* | x | x | x | x
COc1ccc(NC(=O)NS(=O)(=O)c2ccc(C)cc2)c(OC)c1 | -10 | 53* | -45 | 0 | 2 | 9691
C/C(=N\NC(=O)Cc1ccc(Cl)cc1)c1ccc(F)cc1 | 0 | x | 35* | 5 | 1 | 4072
O=C1CN(C(=O)CSc2nncn2-c2ccccc2)c2ccccc2N1 | -1 | -5 | -4 | 4 | -2 | 21221*
CCC(NC(=O)NCc1ccc2c(c1)OCO2)(C(F)(F)F)C(F)(F)F | 1 | 5 | 18 | 6 | u | 16887*
CCn1c(CSc2nc3ccccc3s2)nnc1SCC(=O)c1ccc2c(c1)OCCO2 | -5 | 7 | -9 | -2 | 1 | 4130
O=C(Nc1cccc(Cl)c1Cl)C1CCN(c2ncccn2)CC1 | -1 | -2 | -12 | 6 | -9 | 22389*
O=C1CC2c3ccccc3CCN2C(=O)CN1Cc1ccccc1 (centres undefined) | 2 | x | 1 | x | 0 | 5279
O=C(Cc1cccc2ccccc12)N(Cc1cccnc1)c1nc2ccc(Cl)cc2s1 | x | -4 | x | x | x | x
CCCN1CCCc2cc(CCNC(=O)CCc3ccccc3)ccc21 | x | 62 | x | x | x | x
N#Cc1ccc(C(=O)Nc2nc3ccc(Cl)cc3s2)cc1 | x | -4 | x | x | x | x
CC(CN1CCN(C)CC1)OC(=O)c1ccc(Cl)cc1 (centres undefined) | -4 | -7 | -35 | -3 | -1 | 4731
O=C(NC12CC3CC(CC(C3)C1)C2)c1ccccc1 | -4 | -14 | -7 | -16 | 0 | 4492
c1ccc(CN2CN=C(Nc3nc4ccccc4s3)NC2)cc1 | -2 | -8 | 0 | 56* | 0 | 16724*
CCC(=O)Nc1sccc1C(=O)OC | -8 | -17 | -1 | 5 | u | 22995*
CC(C)S(=O)(=O)c1cccc(C(=O)Nc2nnc(Cc3cccs3)o2)c1 | x | 41* | x | x | x | x
SMILES | Anthrax LF inh2 | SSB-PriA inh | BoNT F protease | MazEF act | BoNT A protease | Autofluor counter
CCN1C(=O)C2(C(C#N)=C(N)Oc3n[nH]c(-c4ccccc4)c32)c2ccccc21 (centres undefined) | -1 | -8 | 0 | 10 | 0 | 16247*
COc1ccc(-c2cn[nH]c2N)c(OC)c1 | -17 | -2 | 4 | 2 | 7 | 17696*
O=C1CC(NCc2ccccc2)C(=O)N1c1ccc(F)cc1 (centres undefined) | -5 | -12 | -8 | 4 | -1 | 4038
CC(=NCCO)c1c(O)n(C)c(=O)n(C)c1=O | -1 | -13 | -8 | -3 | 0 | 8077
O=C(CSc1nccn1-c1ccc(F)cc1)Nc1ccc(Br)cc1 | x | 60* | x | x | x | x
CNC(=S)NCc1ccc2[nH]c(C)cc2c1 | -10 | 33 | -29 | -1 | 4 | 3850
O=C(CN1C(=O)c2cccnc2C1=O)c1ccccc1 | 0 | -4 | -6 | -4 | -3 | 20963*
COc1ccc(OCC(=O)Nc2ncc3c(n2)CC(C)(C)CC3=O)cc1 | -2 | -9 | -4 | 2 | u | 22939*
O=[N+]([O-])c1ccc(F)c2ncccc12 | x | 27 | x | x | x | x
O=C(NCc1ccc(F)cc1)C1CCN(C(=O)NCc2ccccc2)CC1 | -6 | -10 | -6 | 6 | -1 | 6142
CCn1c(CC(=O)Nc2ccc(C)cc2)nnc1SCC(=O)NCCc1ccccc1 | -1 | -5 | -7 | -5 | -5 | 24526*
O=C(CC1C(=O)NCCN1C(=O)Nc1ccccc1)Nc1ccc2c(c1)OCCO2 (centres undefined) | -3 | -12 | -5 | -6 | 0 | 16409*
COc1ccc(C(=O)c2cn[nH]c2-c2cc(Cl)ccc2O)cc1 | 0 | -18 | 2 | 9 | -1 | 16806*
O=C(CSc1nc(O)c(Cc2ccccc2)c(=O)[nH]1)Nc1ccccc1 | -3 | 5 | 5 | 1 | u | u
CC(O)C(=O)NN=Cc1cccc(Cl)c1Cl (centres undefined) | x | -7 | x | x | x | x
O=c1c2nc(N3CCCC3)sc2c(-c2cccs2)nn1Cc1cccc(C(F)(F)F)c1 | x | -10 | x | x | x | x
Cc1ccc(C(O)c2nc3ccccc3n2C)cc1 (centres undefined) | -18 | -4 | 35* | 3 | -2 | 4123
Cc1ccc2c(c1)N(C)C(=O)c1cc(NC(=O)CSc3ccc(F)cc3)ccc1O2 | x | -4 | x | x | x | x
CC1(C)CC(=O)C(C=NCC2CCCO2)=C(O)C1 (centres undefined) | -2 | -7 | -5 | -1 | -3 | 25274*
COc1ccccc1NC(=O)c1cccs1 | -2 | -17 | -3 | -2 | 0 | 16647*
O=C(Nc1sc2c(c1C(=O)NCc1cccnc1)CCCC2)c1ccco1 | 0 | -11 | 0 | -1 | 0 | 22004*
COc1cc([N+](=O)[O-])ccc1-c1ccc(C=Nn2cnnc2)o1 | x | -9 | x | x | x | x
O=C(NCCCN1CCOCC1)c1c(F)c(F)c(F)c(F)c1F | -2 | 1 | -4 | 8 | -1 | 6552
O=C(NCc1ccco1)c1ccc2c(c1)N(Cc1ccccc1)C(=O)CS2 | -2 | 10 | -9 | 3 | -6 | 25027*
CC(=O)N1CCc2c(sc(N)c2C#N)C1 | x | -5 | x | x | x | x
COc1ccc(CCC(=O)NCc2nc(C)no2)cc1 | x | 2 | x | x | x | x
O=C(COc1ccc(Cl)cc1)Nc1ccc(-c2cn3cccnc3n2)cc1 | x | 6 | x | x | x | x
COc1ccc(C(CNC(=O)c2cc3ccccc3cc2OC)N2CCCC2)cc1 (centres undefined) | 1 | -14 | 0 | -3 | u | 27989*
